For 117 molecules, outcome results are on record in PubChem BioAssay AID618 (Sanford-Burnham Center for Chemical Genomics, 2007).

Out of some 87,000 compounds screened, about 540 (0.62%) were called active. The rule behind the calls is not given here. What follows is part of a selection rich in actives, with near analogues and random picks from the rest. Entries with a potency or affinity are not part of this list.

This test in a line: inhibitors of MT1-MMP promoter transcription, cell-based, luciferase reporter, luminescence (AID 618).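 Note: actives suppress MT1-MMP promoter-driven transcription so potencies describe inhibitors.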 The settings on record: MT1-MMP promoter luciferase reporter cells. (In general: Reporter assays use an easily measured gene product as a stand-in for the process of interest.)
On to `CCOc1cc(-c2nnc(-c3ccco3)o2)cc(OCC)c1OCC`, for which the molecule was called inactive. With `CCn1ncc(Br)c1C(=O)Nc1ccc(Cl)cn1`, the molecule was called inactive. On to `Cc1ccc(-n2ncc3c(=O)[nH]c(SCC(=O)N4CCC(C)CC4)nc32)cc1C`, for which the molecule was called inactive. As to `CCN1C(c2ccc(F)cc2)=CS/C1=C(\C#N)c1nnc2n1-c1ccccc1SC2`, the outcome was inactive. The value for `O=C1CC(N2CCC(c3nc4ccccc4o3)CC2)C(=O)N1c1ccc(Cl)cc1` (configuration not stated) was “inactive”; that for `CN(C)c1ccc(C(=O)c2ccccc2)cc1` was “inactive”. As for `O=C(CCCOc1ccc(Cl)cc1Cl)N1CCN(c2ccccn2)CC1`, the entry is “inactive”; as for `COc1ccc(OC)c(S(=O)(=O)NC2CCCCC2)c1`, “inactive”; as for `CNc1nnc(-c2ccncc2)s1`, “inactive”. Consider `O=C(Nc1ncc(Cc2ccccc2)s1)C1COc2ccccc2O1` (configuration not stated), for which the molecule was classed as inactive. For the molecule `CC(C)NC(=O)c1ccccc1NC(=O)CN(c1ccc2c(c1)OCO2)S(C)(=O)=O`, the result was inactive.

Take `O=C(CSc1nnc(-c2ccncc2)n1Cc1ccco1)N1c2ccccc2Sc2ccc(Cl)cc21`: the molecule was called inactive. Turning to `O=C(COc1cccc(C(F)(F)F)c1)NCCCN1CCCC1=O`, the result was inactive. As for `COc1ccc(C2C(C#N)=C(N)Oc3n[nH]c(-c4ccccn4)c32)c(OC)c1OC` (configuration not stated), the entry is “inactive”; as for `COCCn1c(=O)c2c3c(sc2n(CC(N)=O)c1=O)CCCC3`, “inactive”. Take `Cc1c(C(=O)c2ccc(Cl)cc2Cl)cnc2cc3c(cc12)OCO3`: the outcome was inactive.

Regarding `CC(C)(C)C(=O)/C(=C\c1ccc([N+](=O)[O-])cc1)n1cncn1`, the call was active. As for `COc1cc(-c2nnc3n2N=C(c2ccccc2)CS3)cc(OC)c1OC`, the entry is “active”. The value for `CCc1ccc(NC(=O)c2noc3c2CCCCC3)cc1` was “inactive”. The value for `C=CCn1c(/N=C/c2ccc(N(C)C)cc2)nc2ccccc21` was “inactive”; that for `CC1=CC(=C2C(=O)c3ccccc3C2=O)C=C(C)N1C` was “inactive”; that for `Clc1cccc(-c2nc(-c3ccccn3)no2)c1` was “active”. In the case of `COc1ccc2oc(=O)c(-c3nc(C)cs3)cc2c1`, the outcome was inactive. The value for `C=CCNC(=O)C1CCN(c2nc(C)cc(-c3ccccc3)n2)CC1` was “inactive”; that for `COc1cccc(C(=O)/C=C/Nc2cc(C)ccc2O)c1` was “inactive”; that for `O=C(Nc1ccc(NC(=O)C2CCCCC2)cn1)c1ccco1` was “active”. In the case of `CC1=CC(C)(C)N(S(=O)(=O)c2ccc(C)cc2)c2ccc(C)cc21`, the molecule was classed as active.

For `CCOC(=O)c1[nH]c(C)c(C(=O)Nc2ccc(C)cc2C)c1C`, the molecule was called inactive. The value for `O=C(O)Cc1ccc(C(=O)c2cccs2)s1` was “inactive”.

For `c1ccc(OCCn2c(-c3ccco3)nc3ccccc32)cc1`, the molecule was called inactive. Turning to `O=S(=O)(N1CCOCC1)n1nnc2ccccc21`, the call was inactive. The value for `CCSc1nnc(-c2ccc(S(=O)(=O)N3CCOCC3)cc2)n1CC1CCCO1` (configuration not stated) was “inactive”; that for `CCN1C(=O)C2C(c3ccccc3F)NC(Cc3ccc(O)cc3)(C(=O)OC)C2C1=O` (configuration not stated) was “inactive”.

As to `CCCCc1ccc(-c2ccc(Br)cc2)nc1`, the molecule was called inactive. With `COc1ccc(CNC(=O)CCCCCn2c(SCC#N)nc3cc4c(cc3c2=O)OCO4)cc1`, the result was inactive.

Consider `O=C(CCn1c(=O)oc2ccccc21)Nc1cccc(Cl)c1`, for which the call was inactive.

`Clc1ccc(-c2nc(-c3ccccn3)no2)cc1Cl`: the molecule was classed as inactive. As to `COc1cc(Nc2cc(C)nc3ncnn23)cc(OC)c1OC`, the molecule was classed as inactive. As for `O=C(Oc1ccc(-c2ccccc2)cc1)N1CCOCC1`, the entry is “inactive”; as for `COc1ccc(-c2nc3ccccc3c(=O)n2CCN2CCOCC2)cc1`, “inactive”; as for `CN1C(=O)c2c(sc3c2CC(C)(C)SC3)N2CCN=C12`, “inactive”. As for `Clc1ccc(-c2nc3n(n2)Cc2ccccc2-3)cc1`, the entry is “inactive”; as for `Cc1cc(N)n2ncc(-c3ccccc3)c2n1`, “inactive”. As for `CCOc1ccc(C2C(C(=O)c3cccs3)=C(O)C(=O)N2CCCn2ccnc2)cc1` (configuration not stated), the entry is “inactive”.

As for `CCOC(=O)CSc1nc(C)c2ccc(C)cc2n1`, the outcome was inactive. The value for `CC(=O)c1ccc(N=Cc2c(O)n(-c3cc(Cl)ccc3N3CCOCC3)c(=O)c3ccccc23)cc1` was “inactive”. `COc1ccc(CCn2c(-n3nc(C)cc3C)nc3c2c(=O)[nH]c(=O)n3C)cc1`: the call was active. For the molecule `CCN1C(=C2C(=O)c3ccccc3C2=O)C=Cc2ccccc21`, the call was inactive.

As for `COc1cccc(NC(=O)C(=O)N2CCOCC2)c1`, the result was inactive. As for `COc1cccc(NC2=NCC(=O)N2Cc2cccs2)c1`, the molecule was called inactive. The value for `CC(C)Oc1ccc(C2c3c(oc4ccccc4c3=O)C(=O)N2CCCN2CCOCC2)cc1` (configuration not stated) was “inactive”; that for `O=C(CSc1nnc(CNC(=O)c2cccs2)o1)NCCc1ccccc1` was “inactive”. `CCn1c(C)nc2cc(S(=O)(=O)N3CCCC3)ccc21`: the call was inactive.

As for `CCN(CC)c1ccc(NC(=O)CCCCCN2C(=O)c3ccccc3C2=O)cc1`, the molecule was classed as inactive. As for `CC1CC(C)(C)NC(=O)O1` (configuration not stated), the entry is “inactive”; as for `COCCn1c(C)cc(C2=NNC(=Nc3ccc(OC)cc3)SC2)c1C`, “inactive”; as for `O=C(NCCCn1ccnc1)c1cc2c(s1)CCCCC2`, “inactive”. The value for `COC(=O)c1ccc(OC)c(CSc2nnc(-c3ccc(C(C)(C)C)cc3)o2)c1` was “inactive”; that for `CO/N=C/C(=N\Nc1ccc(C)cc1)C(=O)c1ccc(OC)cc1` was “inactive”. As for `CCNc1nc(Oc2ccc(=O)[nH]n2)nc(N2CCOCC2)n1`, the entry is “inactive”; as for `COc1ccccc1/C=N/n1c(C)nnc1-n1nc(C)cc1C`, “inactive”.

Regarding `COc1ccc(C(CNC(=O)c2ccc(-n3cnnn3)cc2)N2CCOCC2)cc1` (configuration not stated), the outcome was inactive. The value for `O=C(Nc1cccc(O)c1)c1ccccc1` was “inactive”; that for `Cc1cc(Oc2ccc(C(C)(C)C)cc2)nc(N2CCOCC2)n1` was “inactive”; that for `O=C(Cn1cnc2c(nnn2Cc2ccc(F)cc2)c1=O)OCc1ccccc1` was “inactive”.

Turning to `CN1CCc2c(sc3c2c(=O)n(-c2ccccc2)c2nnc(SCc4ccc(Cl)cc4)n32)C1`, the molecule was classed as inactive.

Turning to `Cc1ccc(-c2nn(CC(=O)NCc3cc(-c4nn(C)c(=O)c5ccccc45)ccc3C)c(=O)c3ccccc23)cc1`, the molecule was called inactive. `CCC(=O)N(Cc1ccc(S(N)(=O)=O)cc1)C1CC(=O)N(c2ccc(OC)cc2)C1=O` (configuration not stated): the call was inactive. The value for `Cc1nn(C)cc1C=NCCOCc1ccccc1` was “inactive”. As for `C(=N\n1cnnc1)/c1ccc(OCc2cccc3ccccc23)cc1`, the entry is “inactive”; as for `CCOc1cccc(C(=O)Nc2nccs2)c1`, “inactive”.

For `Cc1[nH]nc2c1C(C1CC=CCC1)C(C#N)=C(N)O2` (configuration not stated), the outcome was active. On to `Cc1c(C(=O)OC(C)CCN(C)C)oc2ccccc12` (configuration not stated), for which the outcome was inactive. As for `O=C(CCn1c(=O)[nH]c2ccsc2c1=O)N1CCN(c2cccc(Cl)c2)CC1`, the entry is “inactive”. The value for `Cc1ccc(C(=O)NCc2cccs2)cc1S(=O)(=O)N1CCCCC1` was “inactive”. The value for `O=C(Cn1nnc(-c2ccc(Cl)cc2)n1)NC1CCN(Cc2ccccc2)CC1` was “inactive”; that for `N#Cc1nc(-c2ccco2)oc1N1CCN(c2cccc(Cl)c2)CC1` was “inactive”.

For the molecule `CN(C)c1cccc(C(=O)n2cc(C(=O)c3cc(F)ccc3O)cn2)c1`, the molecule was classed as inactive. The value for `C=C(c1ccc(OC)cc1)c1ccc(OC)cc1` was “inactive”; that for `O=C(CC(=O)c1cc(Cl)ccc1O)c1ccccc1` was “inactive”; that for `O=C1NC2(CCOc3ccccc32)C(=O)N1CC(=O)N(Cc1ccccc1)C1CCS(=O)(=O)C1` (configuration not stated) was “inactive”. The value for `Cc1cccc(C)c1NC(=O)CSc1nnc(CCCCCNC(=O)OC(C)(C)C)o1` was “inactive”. As for `O=C(O)CCCc1nc(-c2ccccc2)no1`, the entry is “inactive”; as for `CCOCCCNC(=O)c1ccc(OC)cc1`, “inactive”; as for `NS(=O)(=O)c1ccc(CNC(=O)C2CCCCC2)cc1`, “inactive”. Turning to `Cc1ccc(S(=O)(=O)N(C)Cc2ccc(-c3nnc4n3CCC4)cc2)cc1`, the outcome was inactive.

`C=CCn1c(C)cc(C(=O)CSc2nc3ccccc3c(=O)[nH]2)c1C`: the molecule was classed as inactive. `CC(=O)c1cnc2cc(-c3ccc(Cl)cc3)nn2c1C`: the molecule was classed as inactive. As for `CS(=O)(=O)Nc1ccccc1C(=O)Nc1ccccc1Cl`, the entry is “inactive”; as for `O=C(OCn1ncc(Br)c(Br)c1=O)c1ccc(F)cc1`, “active”; as for `Cc1c(C(=O)OCC2CCCO2)[nH]c2c1C(=O)CC(c1ccc(N(C)C)cc1)C2` (configuration not stated), “inactive”. As for `Cc1ccc(S(=O)(=O)N(CC(=O)N2CCC(C(N)=O)CC2)Cc2ccc(F)cc2)cc1`, the entry is “inactive”. On to `COc1ccc(-n2ncc3c(NCc4ccco4)ncnc32)cc1`, for which the result was inactive. As for `CC1=C(C#N)C(c2cccnc2)C2=C(CC(c3ccc(Cl)cc3)CC2=O)N1` (configuration not stated), the entry is “inactive”. As for `CN(C)c1ccc(C(=O)C(O)c2ccccc2)cc1` (configuration not stated), the outcome was inactive. The value for `CC(C(=O)NC(=O)NC1CCCCC1)N1CCN(c2ccccn2)CC1` (configuration not stated) was “inactive”; that for `COc1cccc(N2CCN(c3ncnc4c3[nH]c3ccc(F)cc34)CC2C)c1` (configuration not stated) was “active”; that for `CNc1nc(-c2ccccn2)nnc1-c1ccccc1` was “inactive”.

For the molecule `CC(/C=C/c1ccc(O)cc1)=N/O`, the result was inactive. Consider `Cc1ccc(-n2nc(-c3ccc(N)cc3)cc2N)cc1`, for which the result was inactive. The value for `Cc1cc(C)n(CCO)c(=O)n1` was “inactive”. The value for `CCC1CCCCN1S(=O)(=O)c1ccc(NC(=O)CSc2ncccc2C(=O)O)cc1` (configuration not stated) was “inactive”. The value for `CCN(CC)CCCNC(=O)c1sc2nc(-c3ccc(F)cc3)cn2c1C` was “inactive”.

Turning to `Cc1nc2nc(-c3ccccc3)cn2nc1C`, the outcome was inactive. As for `O=S(=O)(NCCSc1nc2ccccc2o1)c1ccccc1`, the molecule was classed as inactive.

Regarding `COc1ccccc1C(=O)Nc1ccc2c(c1)nc(CN1CCN(C(C)=O)CC1)n2C`, the call was inactive. The value for `CCOc1ccccc1NC(=O)Cn1nnc(C(=O)NCc2ccco2)c1N` was “inactive”; that for `O=C1COc2ccc(C(=O)COC(=O)Cn3cnc4ccccc43)cc2N1` was “inactive”; that for `CC(=O)Nc1ccc(NC(=O)c2ccccc2C)cc1` was “inactive”.

As to `CC1=CC(C)(C)N(C(=O)CN2C(=O)c3ccccc3C2=O)c2ccccc21`, the outcome was inactive. `CCCCOc1ccccc1C1CC(=O)NC2=C1C(=O)CCC2` (configuration not stated): the outcome was active. As for `Fc1ccc(Nc2nc(N3CCOCC3)c3ccccc3n2)cc1`, the entry is “inactive”.

As for `Cc1noc(NS(=O)(=O)c2ccc(NC(=O)CSc3nc4ccccc4[nH]3)cc2)c1C`, the molecule was called inactive.

With `Nc1nonc1C(=O)NCCNCc1ccccc1OCc1ccccc1F`, the outcome was inactive. As for `COCCCN1C(=O)C(=O)/C(=C(/O)c2ccc(OC(C)C)cc2)C1c1ccncc1` (configuration not stated), the entry is “inactive”. As for `Cc1cc(C(=O)CSc2nc3ccc(Cl)cc3[nH]2)c(C)n1CC1CCCO1` (configuration not stated), the entry is “inactive”; as for `COC(=O)CCn1nnc(-c2ccc(C)cc2)n1`, “inactive”.
